Test results taken from PubChem BioAssay AID1159580 (chemical genetic matrix, 2015).
Several values for one entry are separate records, joined by “and”; a condition that tells them apart may be missing. Identical values can stand only once. The campaign covered roughly 5,500 compounds. About 2,000 (36%) were called active. Another 18% or so got no clear call; they are omitted. Rule as the data show it: active = normalized growth mostly below about 0.91 (no sharp cut-off); inconclusive = no clear call, values can overlap the other calls; inactive = mostly above about 0.92. This is one part of the list.

Experiment: chemical genetic growth profiling, strain panel (AID 1159580);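 also: tested at 20 µM; growth read once vehicle control cultures reached saturation at 30 °C; 1 = growth at the plate median or of vehicle wells; lower values mean less growth of the strain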
Details: S. cerevisiae deletion strains, growth OD

Measured: normalized growth

COCCc1ccc(OCC(O)CNC(C)C)cc1 (stereo unspecified)
inactive: locus YAL013W, strain DEP1, hits give low values 1.01 | locus YAL021C, strain ccr4, hits give low values 1 | locus YAL026C, strain drs2, hits give low values 1.01 | locus YAL030W, strain snc1, hits give low values 0.988 | locus YAL040C, strain CLN3, hits give low values 0.996 | locus YBL061C, strain skt5, hits give low values 0.989 | locus YBR009C, strain hhf1, hits give low values 0.998 | locus YBR021W, strain FUR4, hits give low values 1.01 | locus YBR023C, strain chs3, hits give low values 0.987 | locus YBR171W, strain sec66, hits give low values 0.986 | locus YBR229C, strain ROT2, hits give low values 1 | locus YBR231C, strain swc5, hits give low values 1.01 | locus YBR279W, strain paf1, hits give low values 1.01 | locus YCL011C, strain gbp2, hits give low values 0.96 | locus YCL016C, strain dcc1, hits give low values 0.966 | locus YCL029C, strain bik1, hits give low values 1.03 | locus YCL061C, strain MRC1 (second series), hits give low values 1 | locus YCL061C, strain MRC1, hits give low values 0.997 | locus YCL069W, strain vba3, hits give low values 0.992 | locus YCR088W, strain abp1, hits give low values 1 | locus YDL005C, strain med2, hits give low values 1 | locus YDL035C, strain GPR1, hits give low values 0.997 | locus YDL040C, strain nat1, hits give low values 1.01 | locus YDL074C, strain BRE1, hits give low values 1.02 | locus YDL101C, strain DUN1, hits give low values 1.02 | locus YDL134C, strain PPH21, hits give low values 1 | locus YDL185W, strain tfp1, hits give low values 1.01 | locus YDL192W, strain arf1, hits give low values 1 | locus YDR001C, strain nth1, hits give low values 0.979 | locus YDR069C, strain doa4, hits give low values 0.991 | locus YDR101C, strain arx1, hits give low values 1.01 | locus YDR137W, strain rgp1, hits give low values 0.942 | locus YDR150W, strain NUM1, hits give low values 1 and 0.986 | locus YDR159W, strain sac3, hits give low values 1.02 | locus YDR162C, strain NBP2, hits give low values 1 | locus YDR195W, strain ref2 0.998 | locus YDR297W, strain sur2, hits give low values 1.02 | locus YDR318W, strain mcm21, hits give low values 1.02 | locus YDR334W, strain swr1, hits give low values 0.942 | locus YDR335W, strain msn5, hits give low values 0.984 | locus YDR363W, strain ESC2, hits give low values 1.02 | locus YDR388W, hits give low values 1.02 | locus YDR392W, strain spt3, hits give low values 0.944 | locus YDR502C, strain sam2, hits give low values 0.997 | locus YEL003W, strain gim4, hits give low values 0.996 | locus YEL037C, strain rad23, hits give low values 0.989 | locus YEL061C, strain CIN8 (second series), hits give low values 0.975 | locus YEL061C, strain CIN8, hits give low values 1.01 | locus YER002W, strain NOP16, hits give low values 0.993 | locus YER015W, strain faa2, hits give low values 0.988 | locus YER016W, strain bim1, hits give low values 0.999 | locus YER110C, hits give low values 1.01 | locus YER111C, strain swi4, hits give low values 1 | locus YER155C, strain BEM2 (second series), hits give low values 1.02 | locus YER155C, strain BEM2, hits give low values 1 | locus YER167W, strain BCK2, hits give low values 0.981 | locus YFR010W, strain ubp6, hits give low values 0.978 | locus YGL078C, strain dbp3, hits give low values 1.01 | locus YGL086W, strain mad1, hits give low values 1 | locus YGL167C, strain pmr1, hits give low values 0.989 | locus YGL173C, strain kem1, hits give low values 1 | locus YGL227W, strain vid30, hits give low values 0.988 | locus YGL240W, strain doc1, hits give low values 1.03 | locus YGL248W, strain PDE1, hits give low values 1.01 | locus YGL253W, strain hxk2, hits give low values 0.983 | locus YGR078C, strain PAC10, hits give low values 1.02 | locus YGR135W, strain pre9, hits give low values 1.01 | locus YGR229C, strain SMI1, hits give low values 1.01 and 1.02 | locus YGR252W, strain gcn5, hits give low values 0.978 | locus YHR013C, strain ard1, hits give low values 0.956 | locus YHR027C, strain rpn1, hits give low values 0.971 | locus YHR030C, strain SLT2, hits give low values 1 and 1.06 | locus YHR079C, strain IRE1 (second series), hits give low values 1.02 | locus YHR079C, strain IRE1, hits give low values 1.07 | locus YHR094C, strain hxt1, hits give low values 1.01 | locus YHR129C, strain ARP1, hits give low values 1.01 | locus YHR142W, strain chs7, hits give low values 0.943 | locus YHR200W, strain rpn10, hits give low values 1.02 | locus YIL066C, strain RNR3, hits give low values 1.01 | locus YIL073C, strain SPO22, hits give low values 1.04 | locus YIL125W, strain kgd1, hits give low values 1.01 | locus YIR030C, strain dcg1, hits give low values 1.02 | locus YJL092W, strain hpr5, hits give low values 0.988 | locus YJL095W, strain BCK1 (second series), hits give low values 0.994 | locus YJL095W, strain BCK1, hits give low values 1.03 and 1.04 | locus YJL115W, strain asf1, hits give low values 0.964 | locus YJL129C, strain trk1, hits give low values 1 | locus YJL134W, strain LCB3, hits give low values 1 | locus YJL154C, strain vps35, hits give low values 0.973 | locus YJL164C, strain tpk1, hits give low values 1.01 | locus YJL166W, strain qcr8, hits give low values 0.981 | locus YJL168C, strain set2, hits give low values 1.03 | locus YJL187C, strain SWE1 (second series), hits give low values 1.03 | locus YJL187C, strain SWE1, hits give low values 1.04 | locus YJR043C, strain POL32, hits give low values 1.01 | locus YJR066W, strain TOR1, hits give low values 1.01
